Active and inactive are the calls of the source. Rule for the calls: active = hit-call score of the fitted dose curve at least 0.9, where 1 is the maximum; inactive = score below 0.9.

What is called AC50 is the concentration giving half of the maximal activity seen.

Read-out in the assay: Monocyte Chemoattractant Protein-1 (MCP1), CCL2 (gene 6347)
Put plainly: BSK_CASM3C_MCP1: BioMAP Diversity Plus: CASM3C Assay for Monocyte Chemoattractant Protein-1 (MCP1) Biomarker Activity (AID 2283046).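 Note: MCP-1 level quantified by ELISA 24 h after dosing.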 The settings on record: primary human coronary artery smooth muscle cells; actives raise or lower the signal.
Regarding `CC(C)CC(C)O` (stereo not drawn), the outcome was inactive. On to `CCN(CC)C(=S)SSC(=S)N(CC)CC`, for which the AC50 is 31.6 µM (active). Take `FC(F)C(F)(F)COCC1CO1` (stereo not drawn): the outcome was inactive. On to `OCCC(F)(F)C(F)(F)C(F)(F)C(F)(F)F`, for which the result was inactive. `CCCCN1C(=O)[C@@H]([C@H](O)C2CCCCC2)NC(=O)C12CCN(Cc1ccc(Oc3ccc(C(=O)O)cc3)cc1)CC2`: the outcome was inactive. Still for that read-out and setting: the result for `NC(=O)N1c2ccccc2C=Cc2ccccc21` reads “inactive”; that for `CC(C)c1nnc2ccc(-c3ocnc3-c3cc(F)ccc3F)cn12`, “inactive”. On the same count and under the same terms, the result for `O=S(=O)(O)CCC(F)(F)C(F)(F)C(F)(F)C(F)(F)C(F)(F)C(F)(F)F` reads “inactive”; that for `FC(F)=C(F)C(F)(F)C(F)(F)C(F)(F)C(F)(F)C(F)(F)C(F)(F)F`, “inactive”. Still for that read-out and setting: the result for `Cc1ccc(S(=O)(=O)NC(=O)NN2CCCCCC2)cc1` reads “inactive”; that for `NC(N)=O`, “inactive”; that for `CC[C@H](C)C(=O)O[C@H]1C[C@H](O)C=C2C=C[C@H](C)[C@H](CC[C@@H](O)C[C@@H](O)CC(=O)O)[C@H]21`, “inactive”. For the compound `CCCCCCCCN(C)C`, the result was inactive. Still for that read-out and setting: the result for `FC(F)(F)C(F)(F)C(F)(F)C(F)(F)C(F)(F)C(F)(F)I` reads “inactive”; that for `O=S(=O)(O)c1ccc(N=Nc2c(O)ccc3cc(S(=O)(=O)O)ccc23)cc1`, “inactive”. On to `CCCCCCOC(=O)CC(CC(=O)OCCCCCC)(OC(=O)CCC)C(=O)OCCCCCC`, for which the result was inactive. Still for that read-out and setting: the result for `c1ccc2ncccc2c1` reads “inactive”; that for `OC[C@H]1O[C@@](CO)(O[C@H]2O[C@H](CO)[C@@H](O)[C@H](O)[C@H]2O)[C@@H](O)[C@@H]1O`, “inactive”.

As for `C[C@@H](Oc1ccc(CNC(=O)c2cccnc2Oc2ccc3c(c2)OCO3)c(F)c1)C(=O)O`, the outcome was inactive. The same measure, in the same setting: the result for `Nc1ccn([C@@H]2O[C@H](CO)[C@@H](O)[C@@H]2O)c(=O)n1` reads “inactive”; that for `CCCCCCCCCCCCCCCCOS(=O)(=O)O`, “inactive”; that for `CC(C)CCCCCCOC(=O)C1CCCCC1C(=O)OCCCCCCC(C)C` (stereo not drawn), “inactive”.

In the case of `O=C(O)[C@H](O)[C@@H](O)C(=O)O`, the result was inactive. With `O=c1[nH]cnc2c1ncn2[C@H]1CC[C@@H](CO)O1`, the result was inactive.

As for `OCC(CO)(CO)CO`, the result was inactive. As to `O=C(O)c1cccc(C(=O)O)c1`, the outcome was inactive. Still for that read-out and setting: for `OC[C@H]1O[C@@H]2O[C@H]3[C@H](O)[C@@H](O)[C@@H](O[C@H]4[C@H](O)[C@@H](O)[C@@H](O[C@H]5[C@H](O)[C@@H](O)[C@@H](O[C@H]6[C@H](O)[C@@H](O)[C@@H](O[C@H]7[C@H](O)[C@@H](O)[C@@H](O[C@H]1[C@H](O)[C@H]2O)O[C@@H]7CO)O[C@@H]6CO)O[C@@H]5CO)O[C@@H]4CO)O[C@@H]3CO` the value was “inactive”; for `CCOC(N)=O`, “inactive”.
